In the supplement of paper PMC11172423:

Experiments:
[1] = system: Falciformispora senegalensis CBS197.79; assay: growth relative to untreated control; higher = less inhibition, active = 20 or less
Procedure, shortened: (§1)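 In 96-well plates, suspended hyphal fragments of M. mycetomatis MM55 or F. senegalensis CBS197.79 were exposed to compound at 100 or 25 µM for 7 days at 37 °C. The suspension medium was colourless RPMI 1640 with L-glutamine and MOPS, adjusted to 68–72% transmission at 660 nm. Viability was measured with MTS (2 h, 490 nm) or resazurin (600 nm). Growth means metabolic activity compared with the untreated growth control after blank correction of both with medium plus dye.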

[2] = system: Madurella mycetomatis MM55; assay: as above
Procedure, shortened: as §1

Measured: growth

FC(F)(F)c1cc(Nc2nc3cnc(NCC4CC4)nc3n2C2CCNCC2)cc(C(F)(F)F)c1
active: [2]; 100 µM 5.31%
inactive: [1]; 25 µM 81.9% | [1]; 100 µM 20.9% | [2]; 25 µM 34.1%

COc1cc(N2CCN(C)CC2)ccc1Nc1nccc(-c2cn(C)c3cnccc23)n1
active: [2]; 100 µM 4.78%
inactive: [1]; 25 µM 69.1% | [1]; 100 µM 75.1% | [2]; 25 µM 36.2%

COc1cccc(OC2CCN(C(=O)c3cc(C(C)(C)C)nn3Cc3ccccc3)CC2)c1
inactive: [1]; 25 µM 82.9% | [1]; 100 µM 93.8% | [2]; 25 µM 87.4% | [2]; 100 µM 118%

C[C@H](NC(=O)c1cc2c(F)cccc2[nH]1)c1ccccc1
inactive: [1]; 25 µM 84.1% | [1]; 100 µM 68.4% | [2]; 25 µM 20.7%
active: [2]; 100 µM 7.43%

O=C(Nc1ccc(Cl)c(C(F)(F)F)c1)Nc1ccc(Cl)c(C(F)(F)F)c1
inactive: [1]; 25 µM 99.4% | [1]; 100 µM 88.1% | [2]; 25 µM 43.5% | [2]; 100 µM 49.6%

CN(C)CCNC(=O)c1csc(Nc2ccc(Cl)c(Cl)c2)n1
inactive: [1]; 25 µM 92.7% | [1]; 100 µM 83.6% | [2]; 25 µM 47.4% | [2]; 100 µM 62.3%

O=C(O)c1ccc2c(c1)nc(Nc1cccc(Cl)c1)c1ccncc12
inactive: [1]; 25 µM 97.2% | [1]; 100 µM 97.3% | [2]; 25 µM 125% | [2]; 100 µM 78.1%

Cc1ccc(Cl)cc1NC(=O)c1c(-c2ccccc2Cl)noc1C
inactive: [1]; 25 µM 79.7% | [1]; 100 µM 80.1% | [2]; 25 µM 32.8% | [2]; 100 µM 131%

COc1cccc(-c2ccc(NC(=O)C3=C(C(=O)O)CCC3)c(F)c2)c1
inactive: [1]; 25 µM 109% | [1]; 100 µM 105% | [2]; 25 µM 76.1% | [2]; 100 µM 91.5%

COc1ccc(-n2nc(C)c3c2NC(=O)CC3c2ccccc2OCc2ccc(F)cc2)cc1 (stereo unspecified)
inactive: [1]; 25 µM 82.5% | [1]; 100 µM 77.9% | [2]; 25 µM 41.5% | [2]; 100 µM 52.4%

CCOC(=O)N1CCC(=C2c3ccc(Cl)cc3CCc3cccnc32)CC1
inactive: [1]; 25 µM 106% | [1]; 100 µM 104% | [2]; 25 µM 54.3%
active: [2]; 100 µM 6.05%

Cn1nc(-c2cccc(C#N)c2)c2cc(-c3n[nH]c(C4CCCN4)n3)ccc21 (stereo unspecified)
inactive: [1]; 25 µM 98.7% | [1]; 100 µM 94.2% | [2]; 25 µM 92.7% | [2]; 100 µM 74.9%

CCCCCCO[C@@H](C)c1cccc(-c2csc(NC(=O)c3cc(Cl)c(/C=C(\C)C(=O)O)c(Cl)c3)n2)c1OC
inactive: [1]; 25 µM 80% | [1]; 100 µM 105% | [2]; 25 µM 81% | [2]; 100 µM 85.9%

OC(Cn1cncn1)(Cn1cncn1)c1ccc(F)cc1F
inactive: [1]; 25 µM 106% | [1]; 100 µM 105% | [2]; 25 µM 76%
active: [2]; 100 µM 4.95%

CCc1ccc2c(c1O)CCN(C)C2Cc1ccccc1Cl (stereo unspecified)
inactive: [1]; 25 µM 78.3% | [1]; 100 µM 27.8% | [2]; 25 µM 21.4%
active: [2]; 100 µM 6.23%

CCSC1CCCCC1NCCn1c(=O)oc2cccnc21 (stereo unspecified)
inactive: [1]; 25 µM 91.3% | [1]; 100 µM 90.9% | [2]; 25 µM 37.9% | [2]; 100 µM 93.1%

CN1[C@H]2CC[C@H]1CC(OC(c1ccccc1)c1ccccc1)C2 (stereo partly specified)
inactive: [1]; 25 µM 103% | [1]; 100 µM 103% | [2]; 25 µM 82.4% | [2]; 100 µM 84.3%

N#Cc1ccc(C/C(=N/NC(=O)Nc2ccc(OC(F)(F)F)cc2)c2cccc(C(F)(F)F)c2)cc1
inactive: [1]; 25 µM 97% | [1]; 100 µM 96.1% | [2]; 25 µM 98.2% | [2]; 100 µM 91.3%

CCC(C)(C)n1nnnc1C(c1cc2ccc(C)cc2[nH]c1=O)N1CCN(c2ccccc2)CC1 (stereo unspecified)
inactive: [1]; 25 µM 86% | [1]; 100 µM 84.3% | [2]; 25 µM 76.6% | [2]; 100 µM 91.7%

COc1ccc2c(c1)c(CC(=O)O)c(C)n2C(=O)c1ccc(Cl)cc1
inactive: [1]; 25 µM 111% | [1]; 100 µM 104% | [2]; 25 µM 79.7% | [2]; 100 µM 80.8%

Cc1ccc(-c2c3c(nc4sc(C(=O)Nc5ccc(F)cc5)c(N)c24)CCC3)cc1
inactive: [1]; 25 µM 81.3% | [1]; 100 µM 89.6% | [2]; 25 µM 110% | [2]; 100 µM 122%

CCCCN(CCCC)CCC(O)c1cc2c(Cl)cc(Cl)cc2c2cc(C(F)(F)F)ccc12 (stereo unspecified)
inactive: [1]; 25 µM 98.2% | [1]; 100 µM 106% | [2]; 25 µM 75.6% | [2]; 100 µM 77.3%

CC(C)c1cc(Oc2ccccc2)cc(C(C)C)c1NC(=S)NC(C)(C)C
inactive: [1]; 25 µM 89.5% | [1]; 100 µM 90.7% | [2]; 25 µM 111% | [2]; 100 µM 166%

CC(C)CC(NC(=O)N1CCOCC1)C(=O)NC(/C=C/S(=O)(=O)c1ccccc1)CCc1ccccc1 (stereo unspecified)
inactive: [1]; 25 µM 90.8% | [1]; 100 µM 93.9% | [2]; 25 µM 86.4% | [2]; 100 µM 96.5%

CCCCc1oc2ccccc2c1C(=O)c1cc(I)c(OCCN(CC)CC)c(I)c1
inactive: [1]; 25 µM 101% | [1]; 100 µM 104% | [2]; 25 µM 78.3% | [2]; 100 µM 87.6%

C[C@@H](c1nc(-c2ccc(C#N)cc2)cs1)[C@](O)(Cn1cncn1)c1ccc(F)cc1F
active: [2]; 25 µM 3.04% | [2]; 100 µM 5.78%
inactive: [1]; 25 µM 49.9% | [1]; 100 µM 52.3%

CN(C)c1cc(NC(=O)CNC(C)(C)C)c(O)c2c1C[C@H]1C[C@H]3[C@H](N(C)C)C(O)=C(C(N)=O)C(=O)[C@@]3(O)C(O)=C1C2=O
inactive: [1]; 25 µM 104% | [1]; 100 µM 107% | [2]; 25 µM 69.1% | [2]; 100 µM 104%

NC(=O)c1ncn([C@@H]2O[C@H](CO)[C@@H](O)[C@H]2O)n1
inactive: [1]; 25 µM 110% | [1]; 100 µM 102% | [2]; 25 µM 87.9% | [2]; 100 µM 87.6%

CCOC(=O)C1=C(CC)NC2=C(C(=O)CC(C)(C)C2)C1c1ccc(Br)cc1 (stereo unspecified)
inactive: [1]; 25 µM 82.3% | [1]; 100 µM 87% | [2]; 25 µM 106% | [2]; 100 µM 73.2%

NC(=O)c1cccc(CN2Cc3ccccc3OC3(CCN(Cc4c[nH]c5cnccc45)CC3)C2)c1
inactive: [1]; 25 µM 85% | [1]; 100 µM 96.6% | [2]; 25 µM 54.2% | [2]; 100 µM 71.2%

O=C(c1ccc(Nc2nccc(-c3cc(Cl)cc(C(F)(F)F)c3)n2)cc1)N1CC(O)C1
inactive: [1]; 25 µM 88.9% | [1]; 100 µM 93.2% | [2]; 25 µM 110% | [2]; 100 µM 85.6%

O=C(c1ccc(Nc2nccc(-c3ccc(Cl)cc3)n2)cc1)N1CC[C@@H](CO)C1
inactive: [1]; 25 µM 91.1% | [1]; 100 µM 89.6% | [2]; 25 µM 113% | [2]; 100 µM 117%

N#Cc1ccc(-c2ccc3nc(Oc4ccc(C(F)(F)F)cn4)cn3c2)nc1
inactive: [1]; 25 µM 101% | [1]; 100 µM 109% | [2]; 25 µM 32.3% | [2]; 100 µM 82.2%

O=C(Nc1ncccc1O)c1ccc(N2CCOCC2)nc1
inactive: [1]; 25 µM 90% | [1]; 100 µM 81.4% | [2]; 25 µM 92.8% | [2]; 100 µM 95.8%

CC(C)Nc1cc2c(cn1)nc(Nc1cc(Cl)cc(C#N)c1)n2C1CCNCC1
inactive: [1]; 25 µM 97.8% | [1]; 100 µM 106% | [2]; 25 µM 106% | [2]; 100 µM 79.1%

CCN1CCC(c2cc(C)c3nc(-c4cc5c(C)nc(C)cn5n4)cc(=O)n3c2)CC1
inactive: [1]; 25 µM 104% | [1]; 100 µM 107% | [2]; 25 µM 80.2% | [2]; 100 µM 89.8%

CC(C)(C)Nc1ncc2nc(Nc3cccc(C(F)(F)F)c3)n(CC3CCNC3)c2n1 (stereo unspecified)
active: [2]; 100 µM 3.65%
inactive: [1]; 25 µM 94.5% | [1]; 100 µM 91.5% | [2]; 25 µM 114%

O=C(NC1CCN(CCOc2ccc(Cl)cc2)CC1)c1c[nH]c2ccncc2c1=O
inactive: [1]; 25 µM 73.5% | [1]; 100 µM 84.8% | [2]; 25 µM 90.2% | [2]; 100 µM 102%

O=C(NC(CCO)C1CCCCC1)c1cc2ccc(C(F)(F)F)cc2[nH]1 (stereo unspecified)
inactive: [1]; 25 µM 79.2% | [1]; 100 µM 100% | [2]; 25 µM 101% | [2]; 100 µM 85.3%

Cc1onc(-c2ccccc2)c1-c1ccc(S(N)(=O)=O)cc1
inactive: [1]; 25 µM 97% | [1]; 100 µM 105% | [2]; 25 µM 117% | [2]; 100 µM 91.1%

Cc1cccc(-c2noc(-c3ccccc3)n2)c1
inactive: [1]; 25 µM 86.3% | [1]; 100 µM 99.4% | [2]; 25 µM 90.6% | [2]; 100 µM 68.5%

C[C@H](/N=C(\N)c1cc2c(F)cc(F)cc2[nH]1)c1ccccc1
active: [1]; 100 µM 15.3% | [2]; 100 µM 5.98%
inactive: [1]; 25 µM 98.5% | [2]; 25 µM 35%

COc1cc(NC(=O)Nc2cccc(CNC(=O)O[C@H]3CCOC3)c2)ccc1-c1cnco1
inactive: [1]; 25 µM 100% | [1]; 100 µM 102% | [2]; 25 µM 100% | [2]; 100 µM 81.8%

CN(C)C(=O)COC(=O)Cc1ccc(OC(=O)c2ccc(NC(=N)N)cc2)cc1
inactive: [1]; 25 µM 112% | [1]; 100 µM 108% | [2]; 25 µM 77.6% | [2]; 100 µM 93.2%

COC(=O)[C@@]1(c2ccc(C)cc2)C[C@H]1CN1CCC(O)(c2ccccc2)CC1
inactive: [1]; 25 µM 95.2% | [1]; 100 µM 97.4% | [2]; 25 µM 77.2% | [2]; 100 µM 72.2%

N#CC[C@H](C1CCCC1)n1cc(-c2ncnc3[nH]ccc23)cn1
inactive: [1]; 25 µM 110% | [1]; 100 µM 103% | [2]; 25 µM 76.6% | [2]; 100 µM 92.4%

FC(F)(F)CNc1ncc2nc(Nc3cc(Cl)cc(Cl)c3)n(C3CCNCC3)c2n1
inactive: [1]; 25 µM 104% | [1]; 100 µM 107% | [2]; 25 µM 70.4%
active: [2]; 100 µM 4.54%

CN(C)CCOc1ccc2nc(-c3cccc(OCc4ccccc4)c3)[nH]c2c1C#N
active: [1]; 100 µM 11.4% | [2]; 25 µM 4.87% | [2]; 100 µM 5.16%
inactive: [1]; 25 µM 50.2%

CN(c1ncc2nc(Nc3cc(Cl)cc(C(F)(F)F)c3)n(C3CCNCC3)c2n1)C1CC1
inactive: [1]; 25 µM 90.9% | [2]; 25 µM 54.8%
active: [1]; 100 µM 12.3% | [2]; 100 µM 5.99%
